Parameters in all cases: scale not given: direction of the effect not stated beside the values
For assay [1], the target named is Protein translocase subunit SecA (Escherichia coli (strain K12)) (UniProt P10408). Description: Assay to Identify E. coli SecA ATPase Inhibitors. The format is functional. Particulars: 30 µM.
Assay [2] has as its target T1, Ubiquitin-activating enzyme e1, putative (Leishmania donovani (strain BPK282A1)) (UniProt E9BSI1).
T1 sequence (whole entry): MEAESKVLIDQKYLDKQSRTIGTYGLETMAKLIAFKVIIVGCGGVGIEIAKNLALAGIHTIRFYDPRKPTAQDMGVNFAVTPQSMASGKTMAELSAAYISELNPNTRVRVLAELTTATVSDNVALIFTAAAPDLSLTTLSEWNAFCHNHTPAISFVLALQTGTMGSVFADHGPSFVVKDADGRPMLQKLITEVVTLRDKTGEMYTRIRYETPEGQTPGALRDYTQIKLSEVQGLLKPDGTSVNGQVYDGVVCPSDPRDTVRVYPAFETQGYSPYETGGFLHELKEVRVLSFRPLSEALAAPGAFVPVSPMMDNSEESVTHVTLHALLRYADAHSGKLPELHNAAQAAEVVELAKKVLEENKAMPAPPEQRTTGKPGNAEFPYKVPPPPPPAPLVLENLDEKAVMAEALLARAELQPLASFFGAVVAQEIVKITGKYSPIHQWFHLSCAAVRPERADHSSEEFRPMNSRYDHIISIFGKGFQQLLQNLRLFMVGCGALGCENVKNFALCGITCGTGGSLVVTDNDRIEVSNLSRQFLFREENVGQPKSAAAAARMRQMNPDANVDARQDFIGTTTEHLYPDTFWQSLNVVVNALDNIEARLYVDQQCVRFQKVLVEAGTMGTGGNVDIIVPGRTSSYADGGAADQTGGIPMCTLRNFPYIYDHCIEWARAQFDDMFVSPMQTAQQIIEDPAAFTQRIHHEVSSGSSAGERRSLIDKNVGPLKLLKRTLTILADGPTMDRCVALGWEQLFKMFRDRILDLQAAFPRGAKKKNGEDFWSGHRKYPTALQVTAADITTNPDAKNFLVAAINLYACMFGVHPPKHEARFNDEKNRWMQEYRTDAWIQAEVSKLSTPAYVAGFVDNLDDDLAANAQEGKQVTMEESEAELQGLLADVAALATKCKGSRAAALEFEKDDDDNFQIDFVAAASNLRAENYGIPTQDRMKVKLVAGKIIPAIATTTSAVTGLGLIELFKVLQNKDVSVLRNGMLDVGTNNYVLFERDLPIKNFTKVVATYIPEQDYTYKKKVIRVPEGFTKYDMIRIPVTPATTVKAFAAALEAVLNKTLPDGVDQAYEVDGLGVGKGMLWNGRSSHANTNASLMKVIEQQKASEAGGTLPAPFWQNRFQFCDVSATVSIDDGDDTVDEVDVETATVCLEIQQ
Description: Leishmania donovani Ubiquitin Activating Enzyme (LdE1). The format is functional. Particulars: 30 µM.

Assay [3] concerns the target AMP-activated protein kinase, AMPK (Homo sapiens) (UniProt P54646+O43741+P54619+Q9UGJ0+Q9Y478+Q13131+Q9UGI9). Description: AMP-dependent Kinase enzyme assay. An in vitro enzyme assay that detects ADP turnover that is directly proportional to AMPK activity. This uses naive AMPK that is activated during the assay with MK-8722. In kind it is functional. Particulars: 30 µM.

Assay [4] deals with Sialic acid-binding Ig-like lectin 9 (Homo sapiens) (UniProt Q9Y336). Put plainly: Hs-Siglec9 ALPHAscreen SOP 20170721. Conditions: 10 µM.
Sialic acid-binding Ig-like lectin 9 (Homo sapiens), sequence (Q9Y336 whole entry): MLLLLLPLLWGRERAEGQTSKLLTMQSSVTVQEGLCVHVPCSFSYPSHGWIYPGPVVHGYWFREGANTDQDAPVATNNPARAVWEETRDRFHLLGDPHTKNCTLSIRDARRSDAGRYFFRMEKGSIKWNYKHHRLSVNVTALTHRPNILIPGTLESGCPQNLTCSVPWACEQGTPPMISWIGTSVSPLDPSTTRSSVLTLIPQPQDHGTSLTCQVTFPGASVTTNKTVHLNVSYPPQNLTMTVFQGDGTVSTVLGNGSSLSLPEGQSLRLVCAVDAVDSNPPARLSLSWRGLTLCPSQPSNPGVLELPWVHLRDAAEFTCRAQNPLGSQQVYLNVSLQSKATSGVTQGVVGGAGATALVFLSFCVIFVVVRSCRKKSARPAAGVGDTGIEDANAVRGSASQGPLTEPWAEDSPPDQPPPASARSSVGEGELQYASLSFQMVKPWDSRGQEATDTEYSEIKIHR
In assay [5] the test system is Trypanosoma cruzi. Put plainly: Trypanosoma cruzi phosphomannomutase and mannose-1-phosphate guanylyltransferase assay. Conditions: 10 µM. The format is functional.
Assay [6] deals with T2, Arginase-2, mitochondrial (Homo sapiens) (UniProt P78540).
T2 sequence (whole entry): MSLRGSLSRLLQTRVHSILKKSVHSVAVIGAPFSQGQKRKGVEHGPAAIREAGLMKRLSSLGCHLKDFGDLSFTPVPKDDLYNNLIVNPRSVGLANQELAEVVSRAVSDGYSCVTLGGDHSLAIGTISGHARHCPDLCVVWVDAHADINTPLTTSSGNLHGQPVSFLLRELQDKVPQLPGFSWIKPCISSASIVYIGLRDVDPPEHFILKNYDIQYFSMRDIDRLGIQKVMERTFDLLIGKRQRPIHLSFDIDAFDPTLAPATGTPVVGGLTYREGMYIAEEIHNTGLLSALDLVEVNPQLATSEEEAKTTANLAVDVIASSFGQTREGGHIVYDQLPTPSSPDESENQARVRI
Put plainly: in vitro enzyme assay to detect the production of urea directly proportional to the activity of Arginase II. Further: in the data most compounds retested in dose-response had high values. The format is functional. Conditions: 33.3 µM.

The target in assay [7] is T3, Proteasome subunit beta (Trypanosoma cruzi) (UniProt O96673).
T3 sequence (whole entry): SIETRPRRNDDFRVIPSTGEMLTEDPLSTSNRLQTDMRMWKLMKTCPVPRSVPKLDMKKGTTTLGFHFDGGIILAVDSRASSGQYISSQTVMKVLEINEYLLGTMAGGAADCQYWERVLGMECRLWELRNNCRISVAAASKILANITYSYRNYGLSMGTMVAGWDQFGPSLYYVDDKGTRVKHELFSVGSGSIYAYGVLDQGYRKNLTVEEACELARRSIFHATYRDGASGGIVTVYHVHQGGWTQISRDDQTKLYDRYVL
Description: Trypanosoma cruzi proteasome chymotrypsin-like activity (TcProtChymo) assay. Further: in the data most compounds retested in dose-response had high values. In kind it is functional. Particulars: 9.37 µM.

For assay [8], the species on record is Homo sapiens. Description: To identify inhibition of the IFN signalling (Jak-Stat) pathway via expression of an eGFP reporter gene under the control of an IFN-stimulated response element (ISRE) containing MxA promoter. Particulars: 30 µM. In kind it is functional.
Assay [9] concerns the target T4, Tyrosyl-tRNA synthetase, putative (Trypanosoma cruzi (strain CL Brener)) (UniProt Q4DSP6).
T4 sequence (whole entry): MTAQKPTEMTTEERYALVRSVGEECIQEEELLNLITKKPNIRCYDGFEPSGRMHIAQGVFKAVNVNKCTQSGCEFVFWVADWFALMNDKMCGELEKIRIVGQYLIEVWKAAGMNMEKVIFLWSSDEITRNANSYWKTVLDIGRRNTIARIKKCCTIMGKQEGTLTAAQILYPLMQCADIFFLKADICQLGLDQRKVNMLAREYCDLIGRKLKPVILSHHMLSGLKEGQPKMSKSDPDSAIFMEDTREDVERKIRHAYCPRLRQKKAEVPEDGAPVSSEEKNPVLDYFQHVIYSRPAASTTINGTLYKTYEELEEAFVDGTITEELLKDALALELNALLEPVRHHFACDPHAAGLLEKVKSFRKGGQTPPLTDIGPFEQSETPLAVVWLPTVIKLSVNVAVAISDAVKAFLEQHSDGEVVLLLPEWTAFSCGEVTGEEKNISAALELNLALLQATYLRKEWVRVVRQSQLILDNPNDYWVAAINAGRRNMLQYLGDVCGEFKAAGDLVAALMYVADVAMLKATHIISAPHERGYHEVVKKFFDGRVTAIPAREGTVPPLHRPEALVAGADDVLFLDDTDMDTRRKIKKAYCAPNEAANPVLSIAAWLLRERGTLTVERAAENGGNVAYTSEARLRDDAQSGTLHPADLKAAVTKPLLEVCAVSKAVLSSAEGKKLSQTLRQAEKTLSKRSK
Description: Trypanosoma cruzi tyrosyl tRNA synthetase (TcYRS) _High Tyrosine SOP. Further: in the data most compounds retested in dose-response had high values. Particulars: 30 µM. In kind it is functional.

The target in assay [10] is T4, Tyrosyl-tRNA synthetase, putative (Trypanosoma cruzi (strain CL Brener)). Description: Trypanosoma cruzi tyrosyl tRNA synthetase (TcYRS) SOP. In kind it is functional. Particulars: 30 µM.
Assay [11] concerns the target Chromo domain-containing protein 1 (Saccharomyces cerevisiae (strain ATCC 204508 / S288c) (Baker's yeast)) (UniProt P32657). Description: ScCHD-1 Enzyme Inhibition Assay. Further: in the data most compounds retested in dose-response had high values. Particulars: 30 µM. The format is functional.

Structures are written as SMILES. For some of these results: Results with a measured potency or affinity are listed apart.

Chromo domain-containing protein 1 (Saccharomyces cerevisiae (strain ATCC 204508 / S288c) (Baker's yeast)), sequence (P32657 whole entry, the tested form may be a part): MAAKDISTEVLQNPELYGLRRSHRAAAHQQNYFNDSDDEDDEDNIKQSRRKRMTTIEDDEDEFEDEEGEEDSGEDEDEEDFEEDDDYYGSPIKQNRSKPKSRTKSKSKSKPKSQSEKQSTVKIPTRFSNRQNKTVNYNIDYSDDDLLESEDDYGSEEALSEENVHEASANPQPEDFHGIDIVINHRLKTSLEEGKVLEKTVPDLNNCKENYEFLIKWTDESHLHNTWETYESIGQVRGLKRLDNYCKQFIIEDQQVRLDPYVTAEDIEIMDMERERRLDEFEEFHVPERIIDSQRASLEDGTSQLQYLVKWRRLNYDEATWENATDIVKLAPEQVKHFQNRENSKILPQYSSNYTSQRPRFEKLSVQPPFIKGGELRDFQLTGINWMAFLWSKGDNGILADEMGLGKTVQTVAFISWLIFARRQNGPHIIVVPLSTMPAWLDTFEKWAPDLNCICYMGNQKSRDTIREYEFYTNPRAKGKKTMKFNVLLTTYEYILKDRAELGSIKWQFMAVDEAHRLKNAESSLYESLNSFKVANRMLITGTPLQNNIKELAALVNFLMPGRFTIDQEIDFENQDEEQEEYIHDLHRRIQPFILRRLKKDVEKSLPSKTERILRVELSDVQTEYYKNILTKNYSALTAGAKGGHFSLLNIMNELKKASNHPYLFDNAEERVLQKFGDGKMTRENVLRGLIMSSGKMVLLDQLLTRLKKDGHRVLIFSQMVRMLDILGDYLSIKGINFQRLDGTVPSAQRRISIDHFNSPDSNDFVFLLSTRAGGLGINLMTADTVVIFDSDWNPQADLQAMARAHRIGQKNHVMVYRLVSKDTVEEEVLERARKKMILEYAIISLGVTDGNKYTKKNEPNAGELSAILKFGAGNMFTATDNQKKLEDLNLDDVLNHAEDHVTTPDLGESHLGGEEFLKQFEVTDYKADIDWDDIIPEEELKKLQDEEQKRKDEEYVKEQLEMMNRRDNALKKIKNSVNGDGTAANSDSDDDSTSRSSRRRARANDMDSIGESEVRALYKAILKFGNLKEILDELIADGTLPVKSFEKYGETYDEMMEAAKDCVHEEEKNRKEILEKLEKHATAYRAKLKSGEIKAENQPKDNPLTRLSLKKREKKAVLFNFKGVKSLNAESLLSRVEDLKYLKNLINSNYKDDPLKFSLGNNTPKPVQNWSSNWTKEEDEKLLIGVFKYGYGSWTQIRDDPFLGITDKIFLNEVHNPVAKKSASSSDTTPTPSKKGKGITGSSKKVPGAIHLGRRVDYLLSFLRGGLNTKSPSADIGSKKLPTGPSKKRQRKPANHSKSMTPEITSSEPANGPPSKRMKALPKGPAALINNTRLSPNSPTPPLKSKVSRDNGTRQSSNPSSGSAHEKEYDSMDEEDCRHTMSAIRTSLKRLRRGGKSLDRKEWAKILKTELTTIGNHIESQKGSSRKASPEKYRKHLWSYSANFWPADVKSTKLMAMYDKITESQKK
Protein translocase subunit SecA (Escherichia coli (strain K12)), sequence (P10408 whole entry): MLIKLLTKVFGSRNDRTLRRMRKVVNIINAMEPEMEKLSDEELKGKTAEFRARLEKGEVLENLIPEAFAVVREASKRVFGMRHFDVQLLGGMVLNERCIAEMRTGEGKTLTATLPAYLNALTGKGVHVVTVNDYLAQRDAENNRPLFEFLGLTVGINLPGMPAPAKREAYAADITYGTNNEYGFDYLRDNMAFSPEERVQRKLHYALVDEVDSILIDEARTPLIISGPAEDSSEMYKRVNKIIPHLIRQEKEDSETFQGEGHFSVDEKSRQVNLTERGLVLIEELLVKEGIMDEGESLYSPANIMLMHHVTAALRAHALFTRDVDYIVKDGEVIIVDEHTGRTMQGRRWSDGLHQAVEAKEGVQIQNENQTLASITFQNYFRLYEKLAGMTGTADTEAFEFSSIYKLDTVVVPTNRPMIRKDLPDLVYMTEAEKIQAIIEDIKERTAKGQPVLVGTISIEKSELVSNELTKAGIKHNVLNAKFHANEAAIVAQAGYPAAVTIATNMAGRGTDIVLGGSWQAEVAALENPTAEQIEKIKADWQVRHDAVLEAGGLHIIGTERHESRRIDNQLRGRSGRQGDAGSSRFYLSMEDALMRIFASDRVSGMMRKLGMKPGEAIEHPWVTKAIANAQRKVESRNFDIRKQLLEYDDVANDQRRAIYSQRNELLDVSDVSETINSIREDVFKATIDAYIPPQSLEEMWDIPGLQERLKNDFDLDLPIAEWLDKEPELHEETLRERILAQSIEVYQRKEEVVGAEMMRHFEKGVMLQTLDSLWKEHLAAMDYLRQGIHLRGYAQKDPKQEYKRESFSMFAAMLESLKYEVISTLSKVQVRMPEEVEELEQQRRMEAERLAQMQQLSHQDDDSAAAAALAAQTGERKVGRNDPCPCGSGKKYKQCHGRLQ

For `COc1ccc(C2(NC(=O)CCn3cncn3)CCCCC2)cc1`, the Percent Effect in assay [1] is -4.12%; in assay [2], 9.46%; in [3] it was 4.65%; in assay [4], 7.71%; in [5], 0.79%; in assay [6], 1.62%. Also, the Percent Effect in assay [7] was 11.2%; in [8] it was -2%; in assay [9], 3.23%; in assay [10], 11.7%; in assay [11], -14.1%.

Regarding `CC(Cn1cccn1)NC(=O)Nc1nccs1` (stereo unspecified), the Percent Effect was -5.47% in assay [1]; 10.4% in [2]; 1.39% in [3]; 4.54% in assay [4]; -3.37% in [5]; 0.712% in assay [6]. Further, the Percent Effect was 5.57% in assay [7]; 17.5% in [8]; 4.85% in assay [9]; 19.5% in assay [10]; -5.22% in [11].

As for `O=C(NCc1ccccc1)c1nnc2ccc(N3CCOCC3)cc2n1`, the Percent Effect in [1] was -4.99%; in assay [2], -1.33%; in assay [3], 67.7%; in [4], 2.19%; in assay [5], -3.73%; in [6], -10.4%. Also, the Percent Effect was 14.1% in [7]; 4.89% in assay [8]; 6.35% in [9]; 7.69% in assay [10]; -13.2% in assay [11].

Take `CCNC(=O)c1ccoc1CN1c2ccccc2CC1C` (stereo unspecified): the Percent Effect in [1] was -3.54%; in assay [2], 2.74%; in [3], 7.91%; in assay [4], 9.27%; in assay [5] it was -3.97%; in [6], 2.4%. Moreover, the Percent Effect is 12.4% in assay [7]; 5.41% in assay [8]; 4.17% in assay [9]; 11.1% in [10]; 1.31% in [11].

For `CCN1C(=O)C2(CCOCC2)c2cc(NC(=O)c3ccco3)ccc21`, the Percent Effect in assay [1] is -4.08%; in assay [2] it was 18.2%; in [3] it was -1.2%; in assay [4] it was 14.7%; in assay [5], 3.64%; in [6] it was -11%. Moreover, the Percent Effect was 9.98% in [7]; 14.7% in assay [8]; 5.38% in [9]; 11.1% in assay [10]; 3.7% in assay [11].

`CCC1c2cccn2CCN1C(=O)c1ccc2nonc2c1` (stereo unspecified): the Percent Effect in [1] is -6.68%; in assay [2], -1.39%; in assay [3] it was -3.32%; in [4], -10.2%; in assay [5] it was -3.79%; in [6] it was 0%. Besides, the Percent Effect in assay [7] was 11.6%; in [8], -4.01%; in assay [9] it was 3.16%; in assay [10], -2.56%; in assay [11], 2.02%.

`O=C(NCC1CCOC1)c1csc(-c2ccco2)n1` (stereo unspecified): the Percent Effect in assay [1] is -2.71%; in assay [2], 13%; in assay [3] it was -3.93%; in assay [4], -0.826%; in [5], 5.24%; in assay [6], -1.07%. Further, the Percent Effect is 13.8% in [7]; 13.5% in assay [8]; 7.77% in [9]; 21.9% in assay [10]; -8.51% in assay [11].

`COc1cccc(CN2CCCCCC2c2cccs2)c1O` (stereo unspecified): the Percent Effect in assay [1] is -0.394%; in assay [2], 0%; in [3] it was -1.74%; in [4], -0.0415%; in assay [5], -3.65%; in [6], 4.52%. In addition, the Percent Effect in [7] was 15.8%; in assay [8] it was 21.7%; in assay [9], -1.06%; in assay [10] it was 8.97%; in assay [11], -5.25%.

In the case of `Cc1nc(C)n(CC2CN(Cc3cccc(C(N)=O)c3)CCO2)n1` (stereo unspecified), the Percent Effect is -1.88% in assay [1]; -5.41% in assay [2]; 5.74% in assay [3]; -4.05% in assay [4]; -4.69% in [5]; 0% in [6]. Also, the Percent Effect is 9.72% in assay [7]; -7.92% in assay [8]; 5.94% in [9]; 6.1% in assay [10]; 7.72% in assay [11].

On to `COc1ccc(C(CNC(=O)Nc2cn[nH]c2)N2CCOCC2)cc1` (stereo unspecified), for which the Percent Effect in [1] was -3.98%; in [2], 7.79%; in [3], 3.92%; in assay [4], 0.747%; in assay [5], 4.8%; in [6] it was 1.05%. Moreover, the Percent Effect in assay [7] is 15%; in [8], -2.67%; in assay [9], 10.5%; in [10], 25.9%; in assay [11] it was -20.4%.

For `COc1ccc2nnc(CCCC(=O)NCc3cccn3C)n2n1`, the Percent Effect in [1] is -2.1%; in [2], 22.7%; in [3] it was -8.56%; in assay [4] it was 0.257%; in [5], 1.57%; in assay [6] it was 0.176%. The Percent Effect in assay [7] is 17.4%; in assay [8], -1.92%; in assay [9], 8.47%; in [10], -41%; in [11] it was -12%.
